Assay results: the supplement of paper PMC7801607

Experiments:
[1] = system: CHO; assay: % viability of CHO cells (MTT); higher = less toxic; details: 48 h
In short: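 Viability was given as a percentage of untreated cells and measured colorimetrically by the tetrazolium (MTT) assay. Before this, CHO cells at 10^6 cells/well in 200 µL attached overnight, then received fresh medium containing compound at 2 or 20 µM for 48 h.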

[2] = system: HepG2-A16-CD81; assay: % inhibition of HepG2 viability (CellTiter-Glo); higher = more toxic; details: 5 µM;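 further: HepG2-A16-CD81 hepatoma cells plated as in the liver-stage assay but without sporozoites, with DMSO wells as negative and 25 µM puromycin as positive control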
[3] = system: Plasmodium falciparum NF54 stage IV/V gametocytes; assay: % inhibition of gametocyte viability (PrestoBlue); higher = more inhibition; details: 48 h
In short: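 Values are percent inhibition of gametocyte viability, normalised to vehicle and kill controls in a single run. Stage IV/V NF54 gametocytes (2% gametocytaemia, 5% haematocrit, 100 µL/well) were held with compound at 1 or 5 µM for 48 h at 37 °C, stationary and hypoxic. Viability was read as 612 nm fluorescence on 70 µL of supernatant after a 2 h incubation with 10 µL PrestoBlue.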

[4] = system: Plasmodium falciparum NF54 asexual blood stage; assay: % inhibition of asexual blood stage proliferation (pLDH); higher = more inhibition; details: 72 h
In short: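 Using 96-well plates, the screen was run twice on separate occasions with Plasmodium falciparum NF54 ring-stage cultures at 1% haematocrit and 2% parasitaemia. Each culture was exposed to compound at 2 or 20 µM for 72 h at 37 °C under a gas mix of 4% CO2, 3% O2 and 93% N2. After incubation, the parasite lactate dehydrogenase assay was read colorimetrically at 620 nm. From this readout, percent inhibition of asexual proliferation was derived against control wells.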

[5] = system: Plasmodium falciparum NF54 stage IV/V gametocytes; assay: % inhibition of gametocyte viability (ATP bioluminescence); higher = more inhibition; details: 24 h
In short: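 Viability of stage IV/V NF54 gametocytes is given as percent inhibition, normalised to control wells in a single run. Gametocytes enriched on density gradients were seeded at 30,000 per well in 96-well plates with compound at 1 or 5 µM and held at 37 °C for 24 h. ATP was then read with the Promega BacTiter Glo bioluminescence system.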

[6] = system: Plasmodium falciparum NF54 stage IV/V gametocytes; assay: % inhibition of gametocyte viability (luciferase reporter); higher = more inhibition; details: 48 h
In short: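 Luminescence from 30 µL lysate combined with 30 µL Promega luciferin substrate was recorded on a GloMax-Multi+ reader using 10 s integration. The lysate came from stage IV/V NF54-Pfs16-GFP-Luc gametocytes (2% gametocytaemia, 2% haematocrit) held with compound at 1 or 5 µM for 48 h at 37 °C under stationary, hypoxic conditions. Percent inhibition was normalised against controls run once.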

Row | Compound | % viability of CHO cells ([1]; 2 µM) [%] | % viability of CHO cells ([1]; 20 µM) [%] | % inhibition of HepG2 viability [2] [%] | % inhibition of gametocyte viability ([3]; 1 µM) [%] | % inhibition of gametocyte viability ([3]; 5 µM) [%] | % inhibition of asexual blood stage proliferation ([4]; 2 µM) [%] | % inhibition of asexual blood stage proliferation ([4]; 20 µM) [%] | % inhibition of gametocyte viability ([5]; 1 µM) [%] | % inhibition of gametocyte viability ([5]; 5 µM) [%] | % inhibition of gametocyte viability ([6]; 1 µM) [%] | % inhibition of gametocyte viability ([6]; 5 µM) [%]
1 | COc1ccccc1CN[C@H]1C2CCN(CC2)[C@H]1C(c1ccccc1)c1ccccc1 | 102 | 117 | -1 | 17.5 | 8.85 | -2.68 | 93 | 7.68 | 29.7 | 15.2 | < 0
2 | CCCCc1ccc(C(=O)O)nc1 | 90.2 | 130 | -0.607 | < 0 | 2.97 | 83.3 | 44 | 5.47 | < 0 | 7.1 | 6.9
3 | COc1cc(C(C)(C)CCCC(C)C)cc(OC)c1OC | 108 | 76.7 | 7.92 | 11.5 | 6.64 | -22 | 48.9 | 2.47 | < 0 | 8.33 | < 0
4 | C[C@H]1CC[C@]2(NC1)O[C@H]1C[C@H]3[C@@H]4CC[C@H]5C[C@@H](O)CC[C@]5(C)[C@H]4CC[C@]3(C)[C@H]1[C@@H]2C | 105 | 117 | -5.8 | 13.5 | 28.1 | 35.3 | 33.7 | < 0 | < 0 | 14.1 | 0.706
5 | C[C@@]1(O)[C@H](O)[C@@H](CO)O[C@H]1n1ccc2c(N)ncnc21 | 127 | 92 | -1.39 | < 0 | 2.26 | 14.8 | 43.2 | 12.3 | 7.84 | 1.8 | < 0
6 | O=C(NC12CC3CC(CC(C3)C1)C2)c1cc2ccccc2[nH]1 | 103 | 134 | 5.16 | 36.4 | 12.5 | 35 | 73.8 | < 0 | < 0 | < 0 | < 0
7 | Nc1c(C(=O)NCc2ccco2)c2nc3ccccc3nc2n1CCN1CCCCC1 | 104 | 57.3 | 10.7 | 23.5 | 46.1 | 77.4 | 116 | 51.4 | 59.7 | 13.7 | 0.236
8 | CN1C(=O)C(c2ccccc2)C(=O)N(c2ccccc2)c2cc(C(F)(F)F)ccc21 (stereo not drawn) | 95.2 | 110 | 3.09 | 20.2 | 14.5 | -15.6 | 32.9 | < 0 | < 0 | 11.6 | < 0
9 | COC(=O)Nc1nc2ccccc2[nH]1 | 99.1 | 110 | -1.93 | < 0 | < 0 | 6.96 | 10.6 | 1.54 | < 0 | < 0 | < 0
10 | CCN1CCN(Cc2nc3ccc([N+](=O)[O-])cc3c(=O)n2-c2ccccc2F)CC1 | 105 | 105 | -4.34 | < 0 | < 0 | 33 | 24.4 | 13.8 | 17.7 | 9.48 | < 0
11 | CC(C)Oc1cccc(NC(=O)c2ccccc2C(F)(F)F)c1 | 88.6 | 112 | 3.41 | 2.75 | < 0 | 2.15 | 9.83 | 3.08 | < 0 | < 0 | < 0
12 | NC1(C(=O)O)CCP(=O)(O)CC1 (stereo not drawn) | 113 | 81.6 | -2.82 | < 0 | < 0 | 12.3 | 13.4 | < 0 | < 0 | < 0 | 9.64
13 | C[N+]1(C)CCCC(OC(=O)C(O)(c2ccccc2)c2ccccc2)C1 (stereo not drawn) | 122 | 140 | -0.474 | 23.3 | 9.34 | 26 | 73.9 | < 0 | < 0 | < 0 | 3.73
